The text below walks through data of PubChem BioAssay (NCATS).

Records with an inconclusive call do not appear. Unmarked numbers belong to inactive results. The source made the active and inactive calls. Calls come from the whole dose curve; as a rule, active = well fitted activation curve with a large enough effect; inconclusive = small, poorly fitted or top-dose-only effect; inactive = no such curve, though single readings can be large or run the other way.
Potency is the fitted concentration of half-maximal effect.

This test deals with Cellular tumor antigen p53 (Homo sapiens) (UniProt P04637). Put plainly: Primary qHTS for small molecule compounds that upregulate eGFP-tagged delta133p53alpha (in N-terminal) cells. (AID 2060322).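 For activation: series mostly up to about 56 µM; 0% = DMSO vehicle and 100% = reference activator.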 Note: nearly all actives have a fitted effect of over 75% in size. Conditions: NCI-H358 eGFP-delta133p53alpha fluorescence, 24 h; activation: active compounds read high. An outline of the steps: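 NCI-H358 cells pre-induced 24 h with 10 ng/ml doxycycline to express N-terminal eGFP-delta133p53alpha, then dosed 24 h at 37C without doxycycline; fixed, Hoechst-stained, GFP intensity by laser scanning cytometry, normalized to DMSO (0%) and 57.5 uM 5-azacytidine (100%).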
Sequence of Cellular tumor antigen p53 (Homo sapiens) (P04637 whole entry, looked up): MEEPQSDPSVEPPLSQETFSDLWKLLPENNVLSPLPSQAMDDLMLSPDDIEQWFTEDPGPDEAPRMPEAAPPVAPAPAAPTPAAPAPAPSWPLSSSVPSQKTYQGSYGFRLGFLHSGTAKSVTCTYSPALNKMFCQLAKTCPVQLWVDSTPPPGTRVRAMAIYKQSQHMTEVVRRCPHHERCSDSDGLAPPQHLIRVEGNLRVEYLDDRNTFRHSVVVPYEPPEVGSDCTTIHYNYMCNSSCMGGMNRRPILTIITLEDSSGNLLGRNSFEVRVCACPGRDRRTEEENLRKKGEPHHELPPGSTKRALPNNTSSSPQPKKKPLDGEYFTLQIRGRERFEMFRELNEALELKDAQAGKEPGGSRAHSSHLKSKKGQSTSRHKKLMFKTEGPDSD
Turning to `COc1ccc(/C=C/C(=O)O[C@@H]2[C@@H](OC(C)=O)[C@@H](OC(C)=O)[C@H](O[C@H]3[C@@H]4C=CO[C@@H](O[C@@H]5O[C@H](CO)[C@@H](O)[C@H](O)[C@H]5O)[C@@H]4[C@@]4(CO)O[C@@H]34)O[C@H]2C)cc1`, the activation is 5.34%.

As for `COc1ccc(-c2ccccc2)cc1NS(=O)(=O)c1cc(Cl)cc(Cl)c1O`, the activation is -8.33%.

As for `C[C@@H]1O[C@@H](O[C@H]2[C@H](O)[C@@H](C(=O)O)O[C@@H](O[C@H]3CC[C@@]4(C)C(CC[C@]5(C)C4CC=C4C6CC(C)(C)CC[C@]6(C(=O)O)CC[C@]45C)C3(C)C)[C@@H]2O[C@@H]2OC[C@@H](O)[C@H](O)[C@H]2O)[C@H](O)[C@H](O)[C@H]1O` (stereo not given in full), the activation is 2.68%.

For the molecule `CC(C)(C)c1nnc(NS(=O)(=O)c2ccccc2)s1`, the activation was 11.7%.

Turning to `C=C(C)[C@@]1(O)C[C@@]2(C)C(=CC1=O)CC[C@@H](O)[C@@H]2C`, the activation was -3.82%.

On to `CC(=O)OC1CC2(C)C(CCC(C)C23Cc2c(O)cc(CO)c(C=O)c2O3)C(C)(C)C1O` (stereo not given), for which the activation is 23.7%.

As to `O=C(O)C(O[C@@H]1O[C@H](CO[C@@H]2O[C@H](CO)[C@@H](O)[C@H](O)[C@H]2O)[C@@H](O)[C@H](O)[C@H]1O)c1ccccc1` (stereo not given in full), the activation was -16%.

Take `CC1CC(=O)C2C(O)(C1)CC(O)C13OC1c1c(O)cccc1C(=O)C23O` (stereo not given): the activation is -1.53%.

As for `CC1(C)OC[C@H](NC(=O)Nc2ccc(Br)cc2Br)[C@H](c2ccccc2)O1`, the Potency was 19 µM (active).

On to `CC(C)=CCC[C@](C)(O[C@@H]1O[C@H](CO)[C@@H](O)[C@H](O)[C@H]1O)[C@H]1CC[C@]2(C)[C@@H]1[C@H](O)CC1[C@@]3(C)CC[C@H](O)C(C)(C)C3[C@@H](O[C@@H]3O[C@H](CO)[C@@H](O)[C@H](O)[C@H]3O[C@@H]3OC[C@@H](O)[C@H](O)[C@H]3O)C[C@]12C` (stereo not given in full), for which the activation was -15.3%.

For the molecule `C[C@H]1CC[C@@]2(OC1)O[C@H]1CC3C4CC[C@H]5C[C@@H](O)[C@H](O)C[C@]5(C)C4=CC(=O)[C@]3(C)[C@H]1[C@@H]2C` (stereo not given in full), the activation was 14.3%.

`CC(C)c1ccc2c(c1)C(=O)CC1[C@@](C)(C(=O)O)CCC[C@]21C` (stereo not given in full): the activation is -2.68%.

Take `CC1(C)CCCC2(C)C1CC(=O)C13CC(CCC12)C(O)(CO)C3` (stereo not given): the activation is -7.63%.

For the molecule `Cc1ccc(Cc2c(C)nc3nc(SCC(=O)NCCN4CCNCC4)nn3c2C)cc1`, the activation was -9.67%.

On to `COC1CC/C=C(\C)C(=O)Nc2cc(O)cc(c2)CC(C)CC(OC)C(O)C(C)/C=C(\C)C1OC(N)=O` (stereo not given), for which the activation was 6.87%.

Regarding `CC#C[C@@H](CC(=O)O)c1ccc(OCc2ccc(CN3CCC4(C=Cc5ccccc54)CC3)s2)cc1`, the activation was 4.46%.

For the molecule `CC(C)=CCC[C@](C)(O[C@@H]1O[C@H](CO[C@@H]2OC[C@H](O)[C@H](O)[C@H]2O)[C@@H](O)[C@H](O)[C@H]1O)[C@H]1CC[C@]2(C)[C@@H]1[C@H](O)C[C@@H]1[C@@]3(C)CC[C@H](O[C@@H]4O[C@H](CO)[C@@H](O)[C@H](O)[C@H]4O[C@@H]4O[C@H](CO)[C@@H](O)[C@H](O)[C@H]4O)C(C)(C)[C@@H]3CC[C@]12C`, the activation is 9.67%.

For the molecule `C#CCCCn1cc(-c2cccc3c2N[C@H](C)CC(=O)N3)cn1`, the activation was 8.93%.

Consider `Cc1cnc(NC(=O)Nc2cc(Br)c(C)cc2OCC2CNCCO2)cn1` (stereo not given), for which the activation was 11.6%.

As for `CO[C@@]12CC3[C@@H]([C@@H](O)[C@@H](OC(C)=O)C4[C@](C)(COC(C)=O)CCC[C@]34C)[C@@H](C)C1=CC(=O)O2` (stereo not given in full), the activation is -3.05%.

Turning to `CC1=C(C(=O)O)/C(=C\CO[C@@H]2O[C@H](CO)[C@@H](O)[C@H](O)[C@H]2O)C(OC(=O)/C=C/c2ccc(O)cc2)C1` (stereo not given in full), the activation was -3.82%.

On to `COc1c(/C=C/C(C)(C)O)ccc2c1C(=O)OCc1cc(C)cc(O)c1O2`, for which the activation was -12.5%.

Take `CC1CC(=O)C2=C(C1)C1OC1C1(O)C2C(=O)c2cccc(O)c2C1O` (stereo not given): the activation is 4.58%.

In the case of `COc1c(C)c(OCC=C(C)C)cc2c1CNC2=O`, the activation is -19.8%.

Turning to `Cc1ccc(C)c(NS(=O)(=O)c2cc(C(=O)Nc3ccccc3-c3ccccc3)ccc2C)c1`, the activation is 1.67%.

In the case of `CC(=O)OC[C@]1(O)[C@H]2[C@H](OC(=O)CC(C)C)OC=C(CO[C@@H]3O[C@H](CO)[C@@H](O)[C@H](O)[C@H]3O)[C@H]2C[C@@H]1O`, the activation is -1.79%.

On to `COc1cc(CCc2ccccc2)c(C(=O)O)c2c1CC(C(C)(C)O)O2` (stereo not given), for which the activation is -13%.

Consider `C=C[C@]1(C)C=C2CCC3C(C)(CCC[C@@]3(C)C(=O)O)C2CC1` (stereo not given in full), for which the activation was 3.57%.

Take `COc1cc(C(=O)OC[C@@]2(O)CO[C@@H](O[C@H]3[C@H](Oc4ccc(C(=O)O)cc4OC)O[C@H](CO)[C@@H](O)[C@@H]3O)[C@@H]2O)ccc1O`: the activation is -13.7%.

For the molecule `C=C1CC2C3(C)C(O)CC(=O)C(C)(C)C3C(O)C(OC(C)=O)C2(C)C2C(=O)OC(C)(C(=O)OC)C(=O)C12C` (stereo not given), the activation was 27.5%.

Take `C[C@H]1CC[C@@]2(OC1)O[C@H]1CC3C4CC[C@H]5C[C@@H](O[C@@H]6O[C@H](CO)[C@H](O[C@@H]7O[C@H](CO)[C@@H](O)[C@H](O[C@@H]8OC[C@@H](O)[C@H](O)[C@H]8O)[C@H]7O[C@@H]7O[C@H](CO)[C@@H](O)[C@H](O)[C@H]7O)[C@H](O)[C@H]6O)[C@H](O)C[C@]5(C)C4=CC(=O)[C@]3(C)[C@H]1[C@@H]2C` (stereo not given in full): the activation is 6.11%.

As to `C=C1CCCC2(C)CC3(OC)OC(=O)C(C)=C3CC12` (stereo not given), the activation was 16.1%.

With `CC(=O)N[C@H](Cc1c[nH]c2ccccc12)C(=O)OCc1cc(C(F)(F)F)cc(C(F)(F)F)c1`, the activation is 14.3%.

With `COc1cc2c(cc1O)[C@H](c1ccc(O[C@@H]3O[C@H](CO)[C@@H](O)[C@H](O)[C@H]3O)c(OC)c1)[C@@H](CO)[C@](O)(CO)C2`, the activation was -15.3%.

With `C=C1CCC2C(C)(C)CC(O)CC2(C)C1CCC(C)CCOC(=O)CCC(=O)O` (stereo not given), the activation is 17.6%.

With `C[C@@H]1O[C@@H](O[C@@H]2[C@@H](O)[C@H](O[C@@H]3[C@@H](O)[C@@H](O)[C@H](O[C@H]4[C@H](OC(=O)[C@]56CCC(C)(C)C[C@H]5C5=CCC7[C@@]8(C)C[C@H](O)[C@H](O[C@@H]9O[C@H](C(=O)O)[C@@H](O)[C@H](O)[C@H]9O)[C@@](C)(CO)C8[C@H](O)C[C@@]7(C)[C@]5(C)C[C@H]6O)O[C@@H](CO)[C@@H]4O)O[C@H]3C)OC[C@H]2O)[C@H](O)[C@H](O)[C@H]1O` (stereo not given in full), the activation is 12.2%.

For the molecule `C=C[C@H]1[C@H](O[C@@H]2O[C@H](CO)[C@@H](O)[C@H](O)[C@H]2O)OC=C(C(=O)OC)[C@H]1CC(=O)O`, the activation was -12.2%.

For the molecule `O=C(Nc1ccc(N2C(=O)[C@@H]3[C@H](C2=O)[C@@H]2C=C[C@H]3C2)c(Cl)c1)c1ccccn1`, the activation was -11.7%.

Regarding `COC(=O)C[C@H]1C(C)(C)[C@H](OC(C)=O)C2CC3=C4CC(=O)O[C@@H](c5ccoc5)[C@]4(C)CCC3[C@@]1(C)C2=O` (stereo not given in full), the activation is 2.68%.

Regarding `CC(=O)OC(CSC1CCC(=O)OC(C)CCC(=O)C1)C(=O)O` (stereo not given), the activation was -6.87%.
